The list is not random: actives were taken first. Their share in the collection is about 2.1%.
EP2 modulator – EP2 receptor modulators, cAMP readout, primary screen, cell-based, HTRF cAMP, PGE2 stimulation | EP2-expressing cells, cAMP HTRF FRET, PGE2 co-stimulation | Prostaglandin E2 receptor EP2 subtype (Homo sapiens), P43116 | induction, % at 25 µM | hit rate 0.83% among 260,000;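 active = compounds whose cAMP rise, as percent of the full-agonist control response, exceeds 60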;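 also: rat C6 glioma line stably carrying human EP2 under a CMV promoter; the protocol text gives 20 µM as final concentration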
Target sequence (P43116 whole entry, looked up): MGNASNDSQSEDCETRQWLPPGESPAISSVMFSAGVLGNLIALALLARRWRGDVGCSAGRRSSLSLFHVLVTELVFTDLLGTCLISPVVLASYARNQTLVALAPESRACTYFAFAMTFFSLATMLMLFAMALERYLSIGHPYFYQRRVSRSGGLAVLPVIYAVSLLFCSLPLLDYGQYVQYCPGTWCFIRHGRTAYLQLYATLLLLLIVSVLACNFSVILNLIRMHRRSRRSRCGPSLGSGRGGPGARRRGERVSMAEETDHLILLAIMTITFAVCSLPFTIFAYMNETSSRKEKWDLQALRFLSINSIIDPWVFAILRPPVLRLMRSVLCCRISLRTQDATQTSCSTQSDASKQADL
CHT PAM – CHT positive allosteric modulators, primary screen, cell-based, membrane potential dye, choline EC20 | CHT-expressing cells; stronger effect = higher value; LV-AA mutant CHT in HEK293 cells | High affinity choline transporter 1 (Homo sapiens), Q9GZV3 | B-score at 10 µM | hit rate 0.49% among 310,000;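 active = initial fluorescence not abnormally high and integrated response B-score, plate-corrected, over 3 SD above library mean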
PGE2 EP2 inh – human EP2 receptor antagonists, primary screen, TR-FRET cAMP, C6 glioma cells; hit rate 0.52% among 260,000; inhibition, % at 25 µM; C6 glioma cells expressing human EP2; cells stimulated with saturating PGE2;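 active = percent inhibition above 40 after rounding to a whole number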;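 also: rat C6 glioma host cells with rolipram phosphodiesterase inhibitor present; the protocol text gives 20 µM as final concentration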
CHT inh – inhibitors of human choline transporter CHT. CHT-expressing cells, membrane potential dye, choline response; stronger effect = lower value. B-score at 10 µM. hit rate 0.86% among 310,000. AID 488975, 2010;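 active = B-score over 3 SD under the library average, and starting fluorescence ratio not unusually high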;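 also: choline stimulus applied at its EC90 after an EC20 pre-addition; B-score computed on integrated fluorescence ratio after choline addition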
EP2 cAMP induct – cAMP induction in EP2, EP4, beta2-AR and parental cells, confirmation, counter-screen for EP2 modulator project, cell-based, five parallel assays, C6 glioma, HEK293 | AID 1080, 2008 | shares compounds with EP2 modulator | cAMP HTRF induction; plus low (about EC15) PGE2 agonist | calls only at 20 µM (by protocol) | hit rate 47% among 1,300;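 active = cAMP induction above 50% in the main assay while under 30% in all four parallel counter assays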;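 also: rat C6 glioma cells stably expressing human EP2 receptor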
Large screens that a line does not name were inactive (follow-up assays come after a bar, where shown).

Cc1ccc2oc(=O)n(Cc3ccccc3OC(C)C)c2c1	EP2 modulator 67 | EP2 cAMP induct active
CCCCCn1c(CN2CCN(c3cc(Cl)ccc3C)CC2)nc2c1c(=O)[nH]c(=O)n2C	EP2 modulator 78 | EP2 cAMP induct inactive
O=C(CSc1nnc(-c2ccncc2)n1Cc1ccco1)Nc1cccc(Cl)c1	none (no result: CHT PAM, CHT inh)
Cc1nc2ccccc2c(=O)n1-c1nc2ccccc2n1C	none (no result: CHT PAM, CHT inh)
CCCCOC(=O)CSc1nc(N)c(C#N)c(-c2ccc(OCC)cc2)c1C#N	EP2 modulator 74 | EP2 cAMP induct inactive
CCOC(=O)c1sc2nc(C)nc(N3CCN(c4ncccn4)CC3)c2c1C	EP2 modulator 67 | EP2 cAMP induct inactive
CCOc1nc(-c2ccccc2O)nc2ccccc12	EP2 modulator 81 | EP2 cAMP induct active
CCC(c1nnnn1CCOC)N(Cc1cc2ccc(OC)cc2[nH]c1=O)C1CCCC1 (configuration not stated)	none (no result: CHT PAM, CHT inh)
COc1ccc(NC(=O)N(Cc2cccs2)Cc2cc3cccc(C)c3[nH]c2=O)cc1	none (no result: CHT PAM, CHT inh)
O=C(Cc1ccc2c(c1)OCO2)N1CCC(c2ccc3c(c2)OCO3)CC1	none (no result: CHT PAM, PGE2 EP2 inh, CHT inh)
CCOP(=O)(c1ccccc1)c1nc(-c2ccccc2Cl)oc1N1CCCCC1 (configuration not stated)	EP2 modulator 71 | EP2 cAMP induct active
Cc1ccc(C(C)C)c(OCCn2c(=O)oc3ccccc32)c1	EP2 modulator 61 | EP2 cAMP induct inactive
CN(C)c1ncc(S(=O)(=O)c2ccc(Cl)cc2)c(-c2ccccc2)n1	EP2 modulator 80 | EP2 cAMP induct active
CC(=O)c1sc2nc(-c3ccc(C)cc3)c3c(c2c1N)CCCC3	EP2 modulator 72 | EP2 cAMP induct active
COc1ccccc1N(C(=O)NCc1ccccc1)C1=NCC(C)S1 (configuration not stated)	EP2 modulator 69 | EP2 cAMP induct active
O=C(Nc1ccccc1)N1CCCN(c2c(Cl)cncc2Cl)CC1	none
CCCCCCn1c(SCC(C)C)nc2c1c(=O)[nH]c(=O)n2C	EP2 modulator 67 | EP2 cAMP induct inactive
Cc1sc2nc(C(C)C)nc(SCC(N)=O)c2c1C	none (no result: CHT PAM, CHT inh)
C=CCOc1ccc(Cl)cc1C(=O)NC(C)c1nc(-c2cccnc2)n[nH]1 (configuration not stated)	none (no result: CHT PAM, CHT inh)
CCOC(=O)c1c[nH]c(=O)c(Br)c1O	none
O=C(Nc1ccccc1-c1nc2ccccc2s1)C1=COCCO1	EP2 modulator 74 | EP2 cAMP induct inactive
Cc1ccc(NC(=O)CSc2n[nH]c(N)n2)cc1S(=O)(=O)N1CCOCC1	none
CN=C1Sc2nc3cc4c(cc3cc2CN1Cc1ccco1)OCO4	none (no result: CHT PAM, CHT inh)
COc1ccc(CN(Cc2ccccn2)C(=O)c2ccco2)cc1	none (no result: CHT PAM, CHT inh)
CC(C)C(=O)Nc1nc2c(Cl)c(Cl)ccc2s1	none (no result: CHT PAM, CHT inh)
CC(C)c1ncc(CN2CCN(C3CCCCC3)C(=O)C2)cn1	none (no result: CHT PAM, CHT inh)
Cc1cccc(Oc2nc(-c3ccccc3)cc(C)c2S(C)(=O)=O)c1C	EP2 modulator 72 | EP2 cAMP induct active
CCOC(=O)Cc1csc(NC(NC(=O)CC)(C(F)(F)F)C(F)(F)F)n1	EP2 modulator 65 | EP2 cAMP induct inactive
CCCCOc1ccccc1Cn1c(=O)oc2ccc(C)cc21	EP2 modulator 79 | EP2 cAMP induct active
Cc1cc(C)nc(Nc2cccc(C(=O)O)c2)n1	none (no result: CHT PAM, CHT inh)
Cc1ccccc1OCC(=O)NC1CCCCCCC1	none (no result: EP2 modulator, PGE2 EP2 inh)
COc1ccc2ccccc2c1/C=N/N1C(=O)CSC1=S	none
CN(C)c1nc(N2CCOCC2)nc(N(c2ccccc2)c2ccccc2)n1	EP2 modulator 66 (no result: CHT PAM, CHT inh) | EP2 cAMP induct inactive
Cc1ccc(-n2c(=S)[nH]c3c(oc4ccccc43)c2=O)cc1C	EP2 modulator 74 | EP2 cAMP induct inactive
Cc1ccc(-c2cc(C(F)(F)F)nn2-c2ccc(S(N)(=O)=O)cc2)cc1	EP2 modulator 66 | EP2 cAMP induct active
CCSc1nc2c(c(=O)[nH]c(=O)n2C)n1Cc1ccc(Cl)cc1	EP2 modulator 66 | EP2 cAMP induct inactive
Clc1ccc(-c2nc3ccccn3c2CN2CCCCC2)cc1	EP2 modulator 66 | EP2 cAMP induct inactive
